Laboratory results reported in PubChem BioAssay (NCATS).
A number with no mark means an inactive call. Records with an inconclusive call do not appear. Entries that show only a call come without a potency. Calls of active or inactive are those of the source. Calls come from the whole dose curve; as a rule, active = well fitted curve in the direction sought with a large enough effect; inconclusive = small, poorly fitted or top-dose-only effect, or another doubt; inactive = no such curve, though single readings can be large; an effect the other way counts as inactive or inconclusive.

Legend:
[1] = target: Glutathione peroxidase 1 (Homo sapiens) (UniProt P07203); assay: Primary qHTS Assay for Inhibitors of Recombinant Selenoprotein Glutathione Peroxidase 1 (GPX1) (AID 1845191); note: nearly all actives have a fitted effect of over 65% in size
Sequence of Glutathione peroxidase 1 (Homo sapiens) (P07203 whole entry, looked up): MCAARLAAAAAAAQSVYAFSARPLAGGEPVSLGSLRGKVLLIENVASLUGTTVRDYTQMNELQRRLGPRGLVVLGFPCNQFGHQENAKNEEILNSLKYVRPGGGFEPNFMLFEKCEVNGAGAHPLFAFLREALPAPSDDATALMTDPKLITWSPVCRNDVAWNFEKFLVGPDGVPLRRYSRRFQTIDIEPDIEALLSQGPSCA
How it was run: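 GPX1 10 nM, GR 100 nM, GSH 1 mM, NADPH 0.5 mM, CHP 0.5 mM (final). 30-min cpd preincubation, RT. Ex340/Em450 read t=0, t=15 min.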

[2] = target: Phospholipid hydroperoxide glutathione peroxidase GPX4 (Homo sapiens) (UniProt P36969); assay: Primary qHTS Assay for Inhibitors of Recombinant Selenoprotein Glutathione Peroxidase 4 (GPX4) (AID 1845192); note: nearly all actives have a fitted effect of over 65% in size; for activity change, negative = inhibition: series mostly up to about 50 µM
Sequence of Phospholipid hydroperoxide glutathione peroxidase GPX4 (Homo sapiens) (P36969 whole entry, looked up): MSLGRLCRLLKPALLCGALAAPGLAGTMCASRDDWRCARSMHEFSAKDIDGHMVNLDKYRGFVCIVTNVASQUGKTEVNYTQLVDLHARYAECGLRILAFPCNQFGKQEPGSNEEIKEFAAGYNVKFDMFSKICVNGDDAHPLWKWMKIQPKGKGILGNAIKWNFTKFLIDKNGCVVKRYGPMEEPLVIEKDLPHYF
How it was run: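 qHTS, GR-coupled: GPX4 200 nM + cpd 30 min RT → GSH 1 mM, NADPH 0.5 mM, GR 100 nM → CHP 0.5 mM start; fluor 340/450 at t0 and t15 min; no-enzyme wells as control.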

[3] = target: Luciferin 4-monooxygenase (Photinus pyralis) (UniProt P08659); assay: Primary firefly luciferase (FLuc) qHTS assay for identification of artifact compounds. (AID 1845220); note: nearly all actives have a fitted effect of over 60% in size; for activity change, negative = inhibition: series mostly up to about 54 µM
How it was run: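 In this counter-screen for luciferase artifacts, test compounds met substrate (10 uM each luciferin and ATP) before 10 nM enzyme started the reaction. Light output was measured 5 min later.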

[4] = Primary fluorescence-based thiol-reactive (MSTI) qHTS assay for identification of artifact compounds. (AID 1845221); note: nearly all actives have a fitted effect of over 65% in size; note: potency is the fitted concentration of half-maximal effect;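 for activity change, negative = thiol reactive: series mostly up to about 54 µM; thiol-reactive compounds lower the probe fluorescence signal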
How it was run: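 MSTI probe at 4 uM final in 2% DMSO/PBS pH 7.4; compounds, 1 h at room temperature in dark. Fluorescence Ex/Em 525/598 nm, normalised to Acetyl-MSTI and MSTI, fitted to 4-parameter Hill.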

[5] = test system: Nanoluciferase (engineered Oplophorus gracilirostris luciferase); assay: Primary Nanoluciferase (NLuc) qHTS assay for identification of artifact compounds. (AID 1845222);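 note: NLuc secreted into diluted conditioned medium of S16 cells; series mostly up to about 54 µM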
How it was run: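 Using secreted nanoluciferase in S16 culture medium (0.22 um filtered, 1:55 dilution), compounds were preincubated 15 min at RT. Signal was generated with Nano-Glo reagent (1:100) over 5 min.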

Row | Compound | Potency [1] | Potency [2] | Potency [3] | Potency [4] | Potency [5] | activity change, negative = inhibition [3] | activity change, negative = thiol reactive [4] | activity, negative = inhibition [5] | outcome [1] | outcome [2]
1 | CCC(C)C(=O)OC1CC(O)C23C4OCC5(C(O)CC2C1(C)C(O)O4)C3C(=O)CC1(C)C(c2ccoc2)CC2OC215 (stereo not given) | inactive | inactive | inactive | inactive | inactive | – | – | – | – | –
2 | COc1cc(Nc2nc3ccccc3nc2NS(=O)(=O)c2ccc(NC(=O)c3ccc(OC)c(C)c3)cc2)cc(OC)c1 | inactive | inactive | inactive | 1.68 µM (active) | inactive | – | – | – | – | –
3 | CCC(O)C(C)C1CCC(C(C)C(=O)O)O1 (stereo not given) | inactive | inactive | inactive | 10.6 µM (active) | inactive | – | – | – | – | –
4 | C[C@H](CCC(=O)O)[C@H]1CC[C@H]2[C@@H]3C[C@H](O)[C@@H]4C[C@H](O)CC[C@]4(C)[C@H]3CC[C@]12C | inactive | inactive | inactive | inactive | inactive | – | – | – | – | –
5 | CCC(C)C(=O)O[C@H]1CCC=C2C=C[C@H](C)[C@H](CC[C@@H](O)C[C@@H](O)CC(=O)O)[C@H]21 (stereo not given in full) | inactive | inactive | inactive | inactive | inactive | – | – | – | – | –
6 | CNC(=O)c1ccccc1Nc1cc(Nc2ccc(N3CCOCC3)cc2OC)ncc1C(F)(F)F | inactive | inactive | inactive | 1.5 µM (active) | inactive | – | – | – | – | –
7 | CC(=O)O[C@H]1CC(C)(C)CC2[C@@]13[C@H](O)C[C@]1(C)[C@@]2(CCC2[C@@]4(C)CC[C@H](O[C@@H]5OC[C@H](O[C@@H]6O[C@H](CO)[C@@H](O)[C@H](O)[C@H]6O[C@@H]6OC[C@@H](O)[C@H](O)[C@H]6O)[C@H](O)[C@H]5O[C@@H]5O[C@H](CO)[C@@H](O)[C@H](O)[C@H]5O)C(C)(C)C4CC[C@]21C)O[C@@H]3O (stereo not given in full) | inactive | inactive | – | – | – | -0.127% [at 11.6 µM] | 93.4% [at 11.5 µM] | 2.06% [at 11.6 µM] | – | –
8 | CC1=CC2C(CC1OC1OC(CO)C(O)C(O)C1O)C(C)CC(=O)C2C(C)C (stereo not given) | inactive | inactive | inactive | 3.69 µM (active) | inactive | – | – | – | – | –
9 | CC(C)=CC/C=C(\C)[C@H]1CC[C@]2(C)[C@@H]1[C@H](O)C[C@@H]1[C@@]3(C)CC[C@H](O)C(C)(C)[C@@H]3[C@@H](O[C@@H]3O[C@H](CO)[C@@H](O)[C@H](O)[C@H]3O)C[C@]12C | inactive | inactive | inactive | inactive | inactive | – | – | – | – | –
10 | C/C=C1\[C@H](OC2OC(COC3OC(CO)C(O)C(O)C3O)C(O)C(O)C2O)OC=C(C(=O)OC)[C@H]1CC(=O)OCCc1ccc(O)cc1 (stereo not given in full) | inactive | inactive | inactive | 5.61 µM (active) | inactive | – | – | – | – | –
11 | CC(C)c1cc(C(=O)N2CC[C@@H](NC(=O)C3CC3)C2)n[nH]1 | inactive | inactive | inactive | inactive | inactive | – | – | – | – | –
12 | COc1cccc(C(=O)N2CCN(C(=O)COc3cccc(C)c3)CC2)c1OC | inactive | inactive | inactive | inactive | inactive | – | – | – | – | –
13 | CC(=O)OC1/C(C)=C/C(=O)C(OC(C)=O)C(C)(C)/C=C/C(C)C(=O)C2(OC(C)=O)CC(C)C(OC(=O)c3ccccc3)C12 (stereo not given) | inactive | inactive | inactive | inactive | inactive | – | – | – | – | –
14 | CC1(C)CC[C@]2(C(=O)O[C@@H]3O[C@H](CO[C@@H]4O[C@H](CO)[C@@H](O)[C@H](O)[C@H]4O[C@@H]4O[C@H](CO)[C@H](O)[C@H](O)[C@H]4O)[C@@H](O)[C@H](O[C@@H]4O[C@H](CO)[C@@H](O)[C@H](O)[C@H]4O)[C@H]3O)CC[C@]3(C)C(=CCC4[C@@]5(C)CC[C@H](O[C@@H]6OC[C@@H](O)[C@H](O)[C@H]6O)[C@@](C)(C(=O)O)C5CC[C@]43C)[C@@H]2C1 (stereo not given in full) | – | – | – | – | – | 3.08% [at 11.6 µM] | 79.6% [at 11.5 µM] | 0.986% [at 11.6 µM] | inactive [at 9.52 µM] | inactive [at 9.73 µM]
15 | COc1cccc(-c2cc(NCc3ccc4c(c3)OCO4)nc(N)n2)c1 | inactive | inactive | inactive | inactive | inactive | – | – | – | – | –
16 | CC(=O)O[C@@](C)(C(=O)/C=C/C(C)(C)O)[C@H]1[C@H](O)C[C@@]2(C)[C@@H]3CC=C4[C@@H](C=C(O)C(=O)C4(C)C)[C@]3(C)C(=O)C[C@]12C | inactive | inactive | inactive | inactive | inactive | – | – | – | – | –
17 | Cn1cc(S(=O)(=O)c2ccc(Cl)cc2)c2cccc(N3CCNCC3)c21 | inactive | inactive | inactive | inactive | inactive | – | – | – | – | –
18 | CC(=O)N1CCN(Cc2ccc([C@H](C)Nc3nccc(N4C(=O)OC[C@@H]4C(C)C)n3)cc2)CC1 | inactive | inactive | inactive | inactive | inactive | – | – | – | – | –
19 | CC1OC(OCC2OC(OC3CCC4(C)C(CCC5(C)C4CC=C4C6CC(C)(C)CCC6(C(=O)OC6OC(CO)C(O)C(O)C6O)CCC45C)C3(C)CO)C(O)C(O)C2O)C(O)C(O)C1O (stereo not given) | inactive | inactive | – | – | – | -1.2% [at 11.6 µM] | 188% [at 11.5 µM] | 0% [at 11.6 µM] | – | –
20 | C=C1C(=O)OC2C1CCC(=C)C1CC(OC(C)=O)C(=C)C12 (stereo not given) | inactive | inactive | inactive | 18.9 µM (active) | inactive | – | – | – | – | –
21 | O=C(c1cc2c(cc1F)OC(c1ccc(F)cc1)(c1ccc(Cl)cc1Cl)O2)N1CCOCC1 (stereo not given) | inactive | inactive | inactive | inactive | inactive | – | – | – | – | –
22 | CC(C)S(=O)(=O)N[C@H]1CCOC[C@@H]1c1ccc(-c2ccc(C#N)s2)cc1 | inactive | inactive | inactive | inactive | inactive | – | – | – | – | –
